Key:
Assay in all cases: PBM binding z-score (relative to random genomic background probes); higher = stronger binding; sequences stand for … in GC…GCGATTGACAGCGTAGAATGAAGG
[1] = tested on: LXRa:RXRa (NR concentration 270 nM, RXRa partner concentration 90 nM)
Summary of the method: (§1)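 Custom Agilent 4×180K protein-binding microarrays carried double-stranded probes, each with a 34-nt variable region. These regions held direct-repeat seeds, single-nucleotide variants, half-site ablations and random human genomic background sequences. Ligand-free nuclear receptor dimers were incubated on the arrays for 1 h, antibodies against each partner (one per run) detected binding, and scanned fluorescence was regression-normalized. Binding z-scores take the random background probes as reference.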

[2] = tested on: LXRa homodimer (NR concentration 270 nM)
Summary of the method: as §1

[3] = tested on: LXRb homodimer (NR concentration 270 nM)
Summary of the method: as §1

[4] = tested on: PPARa:RXRa (NR concentration 270 nM, RXRa partner concentration 90 nM)
Summary of the method: as §1

[5] = tested on: PPARg:RXRa (NR concentration 180 nM, RXRa partner concentration 90 nM)
Summary of the method: as §1

[6] = tested on: PPARg:RXRa 270nM:90nM, anti-RXR (NR concentration 270 nM, RXRa partner concentration 90 nM)
Summary of the method: as §1

[7] = tested on: PPARg:RXRa 30nM:10nM, anti-RXR (NR concentration 30 nM, RXRa partner concentration 10 nM)
Summary of the method: as §1

[8] = tested on: PPARg:RXRa 90nM:30nM, anti-RXR (NR concentration 90 nM, RXRa partner concentration 30 nM)
Summary of the method: as §1

[9] = tested on: PPARg:RXRa DBDmut IVT, anti-RXR (DBD mutation: RXRa K156A/R161A, NR concentration 270 nM, RXRa partner concentration 90 nM)
Summary of the method: as §1

| Sequence | PBM binding z-score [1] | PBM binding z-score [2] | PBM binding z-score [3] | PBM binding z-score [4] | PBM binding z-score [5] | PBM binding z-score [6] | PBM binding z-score [7] | PBM binding z-score [8] | PBM binding z-score [9] |
| --- | --- | --- | --- | --- | --- | --- | --- | --- | --- |
| CAGCATAGGTCAGGGCCAGTATAGGAGGAACGTT | 2.57 | -0.16 | -0.316 | 3.86 | 2.08 | 1.98 | 0.464 | 0.958 | 0.577 |
| CCTGCTAGGTCATGGTCAGCGAATCTACAGTATG | 2.19 | -0.0156 | -0.255 |  | 2.7 | 2.69 | 0.687 | 1.77 | 4.64 |
| GGAACGAGGTCATTCGAGTTGATAGCATGGCGAT | 6.43 | 1.91 | 1.68 | 5.98 | 6.59 | 6.55 | 3.27 | 5.58 | 5.42 |
| AATACAGGGTAACTAGGCCAGAGTAGGTACGAAT | 0.106 | -0.23 | -0.0777 | 2.01 | 2.82 | 2.44 | 0.877 | 1.88 | 3.4 |
| CCTACTCGGCCAAAAAGGTCATTGATGCCGATAA | 4.55 | 4.59 | 0.927 |  | 1.91 | 3.11 | 0.833 | 2.27 | 1.1 |
| TATAAAGGGTCAAAGGCCAGAGTACGAATGTCGA | 6.68 | 2.98 | 3.14 |  | 8.34 | 7.5 | 6.09 | 7.52 | 2.57 |
| CCTACTGGGCCAAAGAGGTCATTGATGCCGATAA | 3.88 | 2.87 | -0.243 |  | 3.95 | 4.73 | 1.71 | 3.75 | 4.23 |
| ATATGTAGGTTAAGCGTCATTCAGGTTGGTTCGC | 1.08 | 0.422 | 0.251 | 4.16 | 6.75 | 6.77 | 5 | 6.63 | 7.13 |
| CGTCCAAGGTCGAAGGTCAGTGAAGAGATGACGG | 3.14 | 0.000668 | -0.645 | 4.7 | 5.43 | 5.79 | 3.26 | 5.18 | 0.518 |
| GATACGGGGTCAAGGCCAGAGTACGCGTATTGAT | 6.02 | 0.0824 | 0.667 |  | 8.92 | 8.33 | 5.85 | 7.78 | 4.87 |
| CGTCAAAGGTCAGAGAGGTCAGTGAATGCCGAGT | 6.59 | 4.99 | 1.76 | 6.13 | 7.66 | 7.15 | 4.06 | 6.28 | 4.14 |
| CGTCCAAGGTTAAGGTCAGTGAAAGAGACTCGAA | 3.28 | 0.367 | -0.224 | 3.78 | 2.06 | 2.6 | 0.541 | 1.49 | 1.47 |
| GCTGCTAGGTCAACTGATGGCCAGCTAAAGCTCG | 2.54 | -0.17 | -0.174 | 3.6 | 2.45 | 3.01 | 0.617 | 2.13 | 4.28 |
| CGTCAAAGGTCAGCAGGTCAGTGAAAGCGACGTG | 6.48 | 2.22 | 1.28 |  | 8.46 | 7.84 | 4.46 | 7.02 | 4.94 |
| CGAACTAGGTCAAGGGACAGTGAAAGGCGACGTA | 2.17 | -0.308 | -0.604 | 4.78 | 8.6 | 7.25 | 5.85 | 7.35 | 7.79 |
| CGAACTAGGTCGAGGACAGTGAATCTCCGCACGC | -0.0944 | -0.716 | -0.651 | 1.75 | 2.03 | 1.98 | 0.0747 | 1.23 | 5.71 |
| CCTGCGAGGTCATGGTCAGCTAATCTACAGTATG | 5.55 | 1.41 | 0.772 | 5.87 | 5.93 | 5.94 | 2.34 | 4.57 | 3.79 |
| CCAGACAGGTGAGAAGGTAACTCAGCCTCGATTA | 0.435 | 0.0228 | -0.0173 | 0.833 | 0.522 | 0.838 | 0.0404 | 0.628 | 1 |
| ATCGAAAGGTCCACGAGGTGAGTATACACCGTTT | 0.186 | -0.0739 | -0.26 | 0.734 | 0.818 | 0.448 | 0.0544 | 0.533 | 0.0323 |
| CGAACTAGGTCAAGGACAGTAAATCTCCGCACGC | 2.4 | 0.115 | -0.249 |  | 7.56 | 6.25 | 3.88 | 6.02 | 7.9 |
| AGAATGAGGTCAAGATCAGGGAAACAGAATACAT | 5.9 | 0.974 | 1.7 |  | 7.59 | 6.96 | 4.75 | 6.74 | 5.82 |
| CGTCCAAGGTCATAGGGGGTCAGTGAAGACAGAT | 7.05 | 4.02 | 8.62 | 6.34 | 7.32 | 7.58 | 4.55 | 6.71 | 3.59 |
| TAGCCTAGGGCATTCAGGGGCCAGTATAGAAAGC | -0.052 | -0.233 | -0.352 | 0.0278 | 0.0283 | -0.154 | -0.552 | -0.385 | -0.268 |
| CCTCGGAGGACAGAAGGTCAAAGCTGTCCGCTTT | 4.02 | 1.82 | -0.421 |  | 0.66 | 2.18 | -0.0409 | 1.41 | 0.187 |
| CGAACGAGGTCATCCAGGACAGTGAATACATTGA | 6.03 | 1.53 | 1.78 |  | 7.79 | 7.07 | 3.9 | 6.1 | 5.37 |
| TAGCCTAAGTCATGCGGGCCAGTATAGTGTCGGC | -0.396 | -0.595 | -1.13 |  | -0.117 | -0.602 | -0.673 | -0.77 | -0.333 |
| TTACCAAGGTGAACGGTCGTTGATGCACGCCTTG | 0.744 | -0.159 | -0.974 |  | 1.77 | 2.8 | 1.17 | 2.35 | 2.31 |

Source: the supplement of paper PMC6555819
